Rango complex inh: Rango-importin beta binding inhibition. Potency, µM (series often up to 92.2 µM), inactives show at the top dose inhibition of complex formation. 0.031% of 340,000 active. Rango CFP/YFP FRET sensor + importin beta, 45 min. Q14974. AID 540263; calls by dose curve;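 note: 0% = DMSO wells and 100% = buffer wells lacking importin beta; nearly all actives have a fitted effect of over 15% in size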
Target sequence (Q14974 whole entry, looked up): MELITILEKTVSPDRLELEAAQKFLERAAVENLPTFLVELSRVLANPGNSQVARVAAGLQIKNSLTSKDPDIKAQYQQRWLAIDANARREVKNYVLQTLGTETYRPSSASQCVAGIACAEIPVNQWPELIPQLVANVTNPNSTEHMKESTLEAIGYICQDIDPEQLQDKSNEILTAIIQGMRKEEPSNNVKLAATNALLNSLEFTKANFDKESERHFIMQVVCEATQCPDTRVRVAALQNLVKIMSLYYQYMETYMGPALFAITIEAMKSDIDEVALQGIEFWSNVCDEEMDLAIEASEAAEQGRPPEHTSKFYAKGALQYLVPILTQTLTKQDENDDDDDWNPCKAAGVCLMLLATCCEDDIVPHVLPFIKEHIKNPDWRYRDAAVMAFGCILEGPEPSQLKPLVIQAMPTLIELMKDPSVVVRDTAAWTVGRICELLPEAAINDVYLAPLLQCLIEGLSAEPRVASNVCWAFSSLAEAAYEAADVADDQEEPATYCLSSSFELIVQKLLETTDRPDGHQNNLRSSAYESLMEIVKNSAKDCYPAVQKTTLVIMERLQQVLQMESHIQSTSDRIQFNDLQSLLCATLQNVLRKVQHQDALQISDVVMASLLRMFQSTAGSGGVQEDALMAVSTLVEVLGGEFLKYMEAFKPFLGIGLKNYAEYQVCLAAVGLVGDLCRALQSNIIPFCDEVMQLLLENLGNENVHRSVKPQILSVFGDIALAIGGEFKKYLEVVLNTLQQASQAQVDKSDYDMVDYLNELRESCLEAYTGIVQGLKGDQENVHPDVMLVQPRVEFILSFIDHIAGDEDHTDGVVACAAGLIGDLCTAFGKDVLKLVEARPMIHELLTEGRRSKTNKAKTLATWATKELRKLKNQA
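FRET biosensor Rango (snurportin 1 IBB between N-terminal EYFP and C-terminal Cerulean), 50 nM in PBS/1 mM DTT/0.02% Tween-20/0.1% BSA, preincubated 5 min RT with compound; 0.125 microM importin beta added, 45 min RT, CFP/YFP FRET ratio read.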
Tb PFK block: T. brucei PFK enzyme inhibition | 0.17% of 330,000 active | Potency, µM (series often up to 57.5 µM), inactives show at the highest dose activity, negative = inhibition, actives largely listed as inhibitors | T. brucei PFK, ADP-Glo luminescence | AID 485367;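 note: 0% = uninhibited 1x PFK enzyme wells and -100% = no-enzyme wells; nearly all actives have a fitted effect of over 60% in size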
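Luminescent ADP detection (ADP-Glo, two-step: ATP depletion then ADP-to-ATP conversion for luciferase) reported PFK activity after 45 min room-temperature reaction of 1.25 nM enzyme with 0.5 mM F6P and 0.1 mM ATP at pH 8.0.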
PKM2 act: activators of human pyruvate kinase M2; P14618; purified PKM2, Kinase-Glo ATP luminescence, activation; response scale: 0% is enzyme alone, no compound; Potency, µM (top dose mostly 57.5 µM), for the others: top-dose activation, actives largely listed as activators; 0.34% of 260,000 active; AID 1631; note: % is set by controls: 0 for no effect and ±100 for the full control effect; nearly all actives have a fitted effect of over 55% in size
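Kinase-Glo luminescence reports ATP generated from ADP (0.1 mM) and PEP (0.5 mM) by purified hPK-M2 after 1 h at room temperature, pH 7.2 imidazole buffer; intermediate enzyme activity allows detecting inhibitors and activators.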
Rango release inh: prevents RanGTP from dissociating the Rango-importin beta complex; O95149+P62826; Biochemical FRET Rango-importin beta, RanGTP-induced dissociation; Potency, µM (series often up to 46.1 µM), for inactives: top-dose activity change, negative = inhibition; 0.071% of 340,000 active; AID 540253; calls by dose curve; note: % of control where 0% means no effect; nearly all actives have a fitted effect of over 45% in size
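Rango FRET biosensor (snurportin-1 IBB flanked by N-terminal EYFP and C-terminal CFP10) at 0.1 uM, with 0.25 uM importin beta in PBS, 1mM DTT, 0.02% Tween-20, 0.1% BSA. 0.6 uM Ran, 2mM GTP and 0.2 uM RCC1 were then added for 45 min at room temperature. Inhibition read as loss of FRET rise.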
ELG1 DNA repair: blocks ELG1-dependent DNA repair in HEK293T cells; 2.3% of 330,000 active; Potency, µM (series often up to 46.1 µM), without a hit: top-dose activity change, negative = inhibition, most hits filed as inhibitors; HEK293T ELG1-luciferase reporter, luminescence, 16 h; DNA damage induced by 5-fluorouridine; AID 504467; note: % is set by controls: 0 for no effect and ±100 for the full control effect; nearly all actives have a fitted effect of over 55% in size
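Overnight (16 hr) co-exposure of 2,000 cells/well to 5-fluorouridine and compound at 37 °C preceded detection. Luciferase was quantified via ONE-Glo luminescence; loss of signal denotes inhibition.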
Tb PGK inh: T. brucei PGK inhibition | PGK/GAPDH coupled, Kinase-Glo luminescence, 60 min | Potency, µM (doses to about 57.5 µM), without a hit: at the highest dose activity change, negative = inhibition, hits mostly inhibitors | 0.043% of 380,000 active; note: % is set by controls: 0 for no effect and ±100 for the full control effect; nearly all actives have a fitted effect of over 60% in size
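Luminescent ATP detection (Kinase-Glo Plus) follows a 60-minute room-temperature incubation, with wells lacking PGK as controls. Buffer: 100 mM TEA (pH 7.6), 5 mM MgCl2, 0.01% Tween-20. Coupling enzyme GAPDH (100 nM final) supplies unstable 1,3-BPG in-well.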
Numbers without * were called inactive; i = inactive; ? = inconclusive; · = no result given; [ ] = another dose, or the depositor's remark. Shown are actives, neighbours in structure and some others; about 2.4% of the full set was active somewhere. Unless noted, calls come from the whole dose curve; as a rule, active = well fitted curve in the direction sought with a large enough effect; inconclusive = small, poorly fitted or top-dose-only effect, or another doubt; inactive = no such curve, though single readings can be large; an effect the other way counts as inactive or inconclusive. Potency is the fitted concentration of half-maximal effect.

SMILES	Rango complex inh	Tb PFK block	PKM2 act	Rango release inh	ELG1 DNA repair	Tb PGK inh
CC(=O)NCCc1nc2cc(NS(=O)(=O)c3ccccc3)ccc2n1C	1.0%	-4.9%	·	-4.8%	-0.1%	5.0%
CCOC(=O)C1CCN(C(=O)c2ccc3c(c2)NC(=O)/C(=C\c2cccc(C)c2)S3)CC1	?	-13.9%	1.5%	?	14.6µM*	-4.9%
CC(C)C(OC(=O)c1cccs1)C(=O)NCc1ccco1 (stereo not given)	0.9%	2.2%	0.2%	-13.8%	3.1%	-3.6%
O=S(=O)(Nc1nccs1)c1ccc(NS(=O)(=O)c2cccs2)cc1	-6.1%	1.8%	4.47µM*	-10.2%	6.8%	-1.3%
CCC(=O)Nc1nc(-c2ccc3c(c2)CC(C)N3S(C)(=O)=O)cs1 (stereo not given)	?	-3.2%	2.0%	0.2%	?	-1.7%
COc1ccc(NC(=O)c2[nH]c(C)c(C(C)=O)c2C)cc1Cl	3.8%	-6.4%	-11.4%	-8.3%	?	-2.5%
COc1cccc(NS(=O)(=O)c2ccc3c(c2)CC(=O)N3)c1	-0.6%	-6.4%	·	1.6%	8.6%	i
C/C(=N\NC(=O)c1ccc(N/N=C(\C)c2ccncc2)cc1)c1ccncc1	-3.0%	-2.1%	0.6%	0.6%	23.1µM*	9.0%
CCN1CCN(c2cc(C)c3cc(NC(=O)c4cc(Br)ccc4Cl)ccc3n2)CC1	·	·	·	·	·	-5.2%
O=C(CCCCCn1c(=O)[nH]c2ccccc2c1=O)NCCCN1CCN(c2ccccc2F)CC1	1.9%	1.4%	-3.4%	-9.1%	23.1µM*	-6.0%
CCCCCC(=O)Nc1cc(S(=O)(=O)N2CCCCC2)ccc1N1CCCCC1	-1.1%	·	·	-21.1%	·	-11.9%
CC(C)c1noc(-c2ccccc2OCC(=O)Nc2cccc([N+](=O)[O-])c2)n1	·	·	·	·	·	-3.9%
COc1ccccc1NC(=O)Nc1nc(CC(=O)N2CCN(c3ccccc3)CC2)cs1	6.9%	-0.9%	·	12.6%	?	4.5%
O=C(N/N=C/c1sc(N2CCOCC2)nc1-c1ccccc1)c1cccc(S(=O)(=O)N2CCCC2)c1	?	1.1%	0.2%	?	5.17µM*	-1.4%
CCOC(=O)N1CCC(N(C(=O)Nc2ccc(Cl)c(Cl)c2)C(C)CC)CC1 (stereo not given)	2.7%	23.9µM*	1.4%	10.8%	?	-10.3%[11.5 µM]
CCOC(=O)C1Nc2ccc(C(=O)O)cc2C2C=CCC12 (stereo not given)	?	-26.8%	2.5%	-19.9%	-5.9%	?
COc1cc(-c2nnc3n2N=C(c2ccccc2)CS3)cc(OC)c1OC	4.6%	-4.3%	2.2%	14.0%	9.2µM*	i
Cc1ccccc1/C=C\c1nc2ccccc2c(=O)n1Cc1ccccc1	0.2%	1.7%	-22.7%	3.7%	29.1µM*	-26.5%
O=C(C[C@H]1C/C=C\CC[C@H](Cc2ccc(F)cc2)C(=O)O[C@@H](c2ccccc2)CNC1=O)N[C@@H](CO)Cc1ccccc1	-1.7%	-0.7%	·	2.1%	9.2µM*	-8.8%
CC(=O)NC1=NC(=O)/C(=C/c2cn(C(C)=O)nc2-c2ccccc2)S1	?	?	-0.8%	?	20.6µM*	·
c1ccc2c(-c3ccncc3)c[nH]c2c1	0.0%	-2.3%	-2.8%	-14.7%	20.6µM*	3.1%
O=C(COC(=O)c1ccc(NS(=O)(=O)c2cccs2)cc1)NCc1ccco1	-8.6%	-29.4%	14.1µM*	-5.7%	-25.9%	?
COc1ccc(-c2nn(-c3ccccc3)cc2C(=O)Nc2nccs2)cc1	1.1%	-0.9%	-5.7%	-5.8%	6.51µM*	i
COc1ccc(S(=O)(=O)N(CC(=O)NCc2ccncc2)c2cc(C)cc(C)c2)cc1OC	1.3%	0.3%	·	0.2%	0.5%	8.1%
CCN(c1ccc(NC(=O)CSCc2c(C)noc2C)cc1)C(C)C	?	-3.3%	·	-5.5%	11.4%	-1.9%
SMILES	Rango complex inh	Tb PFK block	PKM2 act	Rango release inh	ELG1 DNA repair	Tb PGK inh
CN1C(=O)Cc2cc(S(=O)(=O)NCc3cccs3)ccc21	-3.0%	-4.0%	?	-21.4%	11.3%	-13.4%
CC1CCCCN1C(=O)c1cc2nc(-c3ccccc3)cc(-c3ccccc3)n2n1 (stereo not given)	?	-0.8%	1.7%	-25.4%	16.4µM*	-0.2%
CCc1nn(CC(=O)NCc2ccccc2Cl)c(=O)c2cc3ccccc3n12	·	·	·	·	·	-7.4%
N#C/C(=C\c1cccc([N+](=O)[O-])c1)C(=O)NCc1cccnc1	-1.0%	-0.2%	9.8%	3.0%	20.6µM*	-8.8%
O=C(NCc1ccc(Cl)cc1)C(=O)NCC(c1cccnc1)N1CCN(c2ccc(F)cc2)CC1 (stereo not given)	-0.2%	-2.4%	1.5%	-13.2%	11.6µM*	-0.6%
Nn1c(SCc2nc3ccccc3[nH]2)nnc1-c1ccccc1	-0.3%	2.8%	-1.5%	29.2%	?	5.0%
O=C(COc1coc(CN2CCN(c3ccccc3)CC2)cc1=O)NC1CCCCC1	1.7%	5.2%	·	11.8%	-0.3%	-8.8%
Cc1ccc(-c2csc3ncnc(-n4cnc5ccccc54)c23)cc1	1.0%	-0.5%	1.3%	-0.8%	10.3µM*	0.2%
COc1cc(/C=C(/C#N)C(=O)NCc2ccccc2)cc(OC)c1OC	-0.4%	-6.6%	-5.0%	6.1%	?	2.0%
CCOc1cccc(C(=O)Nc2ccc3oc(Cc4ccc(Cl)cc4)nc3c2)c1	-3.5%	1.4%	1.9%	-0.1%	18.4µM*	-5.5%
CCCCn1c(NC(=O)CC)c(C#N)c2nc3ccccc3nc21	?	3.0%	-1.4%	?	0.0%	1.6%
COc1ccc(Nc2nc(N3CCOCC3)nc(N3CCOCC3)n2)cc1Cl	-5.1%	0.4%	0.6%[11.5 µM]	0.0%	5.62µM*	-4.8%
CC(=O)c1ccc(NC(=O)CN2C(=O)CCc3cc(S(=O)(=O)N4CCC(C)CC4)ccc32)cc1	·	·	·	·	·	25.1µM*
Cc1ccc2[nH]c3c(c2c1)CCCC3C(N)=O (stereo not given)	5.3%	3.4%	1.2%	21.9%	8.5%	-7.5%
Nc1ccc(-c2nc3ccccc3[nH]2)cc1	-5.9%	-0.4%	-21.9%	9.4%	?	-1.9%
CC(=O)c1c(C)[nH]c(C(=O)OCC(=O)NCCc2ccc(F)cc2)c1C	-1.9%	5.6%	-2.5%	-10.1%	20.6µM*	2.2%
COc1cc(CNCc2cc(OC)c(OC)c(OC)c2)cc(OC)c1	0.8%	4.3%	2.2%	3.5%	-22.2%	-9.7%

Screening results deposited in PubChem BioAssay by National Center for Advancing Translational Sciences (NCATS).
